The supplement of paper PMC13380429
Where a name gives a salt, the structure may show the parent alone.

Test system: Vero E6 infected with SARS-CoV-2
Assay: inhibition of SARS-CoV-2 cytopathic effect; higher = more antiviral protection, active = above 15
Conditions: 48 h

Measured: inhibition of SARS-CoV-2 cytopathic effect

CCSC(=N)N [EIT-hydrobromide]
inactive: 1 nM 0.03% | 8.33 nM -1.2% | 100 nM -0.94% | 833.33 nM -0.69% | 10000 nM -1.4%

O=C(CN1C(=O)C2(CCCC2)NC[C@H]1c1cc(F)cc(F)c1)Nc1ccc2c(c1)C[C@@]1(C2)C(=O)Nc2ncccc21
inactive: 1 nM -6.85% | 8.33 nM -7.92% | 100 nM -8.42% | 833.33 nM -6.83% | 10000 nM -2.55%

CCOc1cc(C(=O)Nc2ccc(Cl)c(-c3nc4ccccc4[nH]3)c2)cc(OCC)c1OCC
inactive: 1 nM 2.95% | 8.33 nM 2.03% | 100 nM 0.45% | 833.33 nM -3.49% | 10000 nM 4.29%

O=C1O[C@H](CO)[C@@H](O)[C@H](O)[C@H]1O [gluconolactone]
inactive: 1 nM -1.05% | 8.33 nM 1.67% | 100 nM -0.14% | 833.33 nM -0.97% | 10000 nM -1.07%

CC(ONC(=O)c1cc(C(F)(F)F)cc(C(F)(F)F)c1)C(=O)Nc1ccc(Cl)cc1 (stereo not given)
inactive: 1 nM 1.52% | 8.33 nM -0.64% | 100 nM 0.05% | 833.33 nM -2.31% | 10000 nM 5.49%

O=C(Oc1ccc([N+](=O)[O-])cc1)N1CCC(C(O)(c2ccc3c(c2)OCO3)c2ccc3c(c2)OCO3)CC1
inactive: 1 nM 0.7% | 8.33 nM 6.75% | 100 nM 2.26% | 833.33 nM 1.03% | 10000 nM 1.62%

C#Cc1cccc(Nc2ncnc3cc(OCCOC)c(OCCOC)cc23)c1 [erlotinib]
inactive: 1 nM -0.8% | 8.33 nM -0.26% | 100 nM -1.96% | 833.33 nM -4.63% | 10000 nM -14.6%

COc1cccc2c1c(O)c(C(=O)N(C)c1ccc(C(F)(F)F)cc1)c(=O)n2C [tasquinimod]
inactive: 1 nM 1.2% | 8.33 nM 3.29% | 100 nM 1.4% | 833.33 nM 1.35% | 10000 nM 1.05%

Cn1c(=O)c2c(ncn2CC(=O)O)n(C)c1=O [acefylline]
inactive: 1 nM -0.43% | 8.33 nM 3.14% | 100 nM 12.4% | 833.33 nM 0.66% | 10000 nM 0.73%

CCOC(=O)c1ccc(OCCC2CCN(c3ccc(C)nn3)CC2)cc1 [pirodavir]
inactive: 1 nM 2.32% | 8.33 nM 1.72% | 100 nM 0.34% | 833.33 nM 1.49% | 10000 nM -2.18%

COc1ccc2cc3[n+](cc2c1OC)CCc1cc2c(cc1-3)OCO2 [berberine]
inactive: 1 nM -11.8% | 8.33 nM -10.1% | 100 nM -11% | 833.33 nM -3.86% | 10000 nM -3.62%

Oc1cc(O)cc(/C=C/c2ccc(O)c(O)c2)c1 [piceatannol]
inactive: 1 nM 2.41% | 8.33 nM -0.84% | 100 nM -0.97% | 833.33 nM 0.83% | 10000 nM 2.32%

Nc1ncnc2c1ncn2[C@@H]1O[C@H](C[C@@H](N)CC[C@H](N)C(=O)O)[C@@H](O)[C@H]1O [sinefungin]
inactive: 1 nM -10.5% | 8.33 nM -10.2% | 100 nM -10% | 833.33 nM -7.77% | 10000 nM -7.24%

Clc1ccc(C(Cn2ccnc2)OCc2ccc(Sc3ccccc3)cc2)c(Cl)c1 (stereo not given) [fenticonazole]
inactive: 1 nM -3.37% | 8.33 nM 3.19% | 100 nM 0.76% | 833.33 nM 0.19% | 10000 nM 2.21%

NC(=O)c1cc([N+](=O)[O-])cc([N+](=O)[O-])c1 [nitromide]
inactive: 1 nM 0.52% | 8.33 nM 1.05% | 100 nM 1.48% | 833.33 nM 0.38% | 10000 nM -0.05%

CCCc1c(OCCCCc2nnn[nH]2)ccc(C(C)=O)c1O [tomelukast]
inactive: 1 nM -8.82% | 8.33 nM -9.23% | 100 nM -10% | 833.33 nM -8.13% | 10000 nM -6.02%

C#CCN[C@@H]1CCc2ccccc21 [rasagiline]
inactive: 1 nM 0.63% | 8.33 nM -1.47% | 100 nM -1.63% | 833.33 nM -1.24% | 10000 nM -0.6%

CC(=O)C1=C(O)C=C2Oc3c(C(C)=O)c(O)c(C)c(O)c3C2(C)C1=O (stereo not drawn) [usniacin-(+)]
inactive: 1 nM 3.22% | 8.33 nM 2.31% | 100 nM 0.43% | 833.33 nM -1.14% | 10000 nM -4.03%

CN1CCN(c2cccc(Nc3nc4c(-c5ccc(S(C)(=O)=O)cc5)cccn4n3)c2)CC1
inactive: 1 nM -0.26% | 8.33 nM 0.06% | 100 nM 0.85% | 833.33 nM -0.58% | 10000 nM -4.01%

CCNC(C)CN1CCc2c(c(=O)oc3ccccc23)C1 (stereo not given)
inactive: 1 nM -2.32% | 8.33 nM 0.86% | 100 nM -0.83% | 833.33 nM -0.78% | 10000 nM -2.07%
